The values below come from PubChem BioAssay.

The nature of experiment [1]: viability loss in pontine glioma line – cell-based, SU-DIPG-XVII, MIPE5.0, CellTiter-Glo, qHTS, dose response (AID 1347060).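 On AC50: cells exposed to compound for 48 hours before viability readout.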 The following applies: CellTiter-Glo ATP luminescence. For orientation: ATP-based viability assays read luminescence as a measure of living cells.
Experiment [2] can be described thus: viability loss in pontine glioma line – cell-based, SU-DIPG-XIII, MIPE4.0, CellTiter-Glo, qHTS, dose response (AID 1347061; cut-off not given, nearly all actives have AC50 up to about 37 µM;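 further: cells exposed to compound for 48 hours before readout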). The note with it: CellTiter-Glo ATP luminescence.
Experiment [3] in a line: viability loss in pontine glioma line – cell-based, JHH-DIPG-1, MIPE4.0, CellTiter-Glo, qHTS, dose response (AID 1347062; cut-off not given, nearly all actives have AC50 up to about 27 µM;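 on AC50: cells exposed to compound for two days before readout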). The note with it: JHH-DIPG-1 viability, CellTiter-Glo ATP luminescence.
Experiment [4] can be described thus: viability loss in pontine glioma line – cell-based, SU-DIPG-IV, MIPE4.0, CellTiter-Glo, qHTS, dose response (AID 1347063; cut-off not given, nearly all actives have AC50 up to about 30 µM;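 further: compound exposure lasted 48 hours before the viability readout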). The following applies: CellTiter-Glo ATP luminescence.
Experiment [5] in a line: viability loss in pontine glioma line – cell-based, SU-DIPG-XIII, MIPE5.0, CellTiter-Glo, qHTS, dose response (AID 1347064; cut-off not given, nearly all actives have AC50 up to about 23 µM;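 on AC50: cells exposed to compound for 48 hours before the viability read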). The following applies: CellTiter-Glo ATP luminescence.
Experiment [6] can be described thus: viability loss in pontine glioma line – cell-based, SU-DIPG-XXV, MIPE5.0, CellTiter-Glo, qHTS, dose response (AID 1347065).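 Further: cells exposed to compound for 48 hours before ATP readout.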 The following applies: CellTiter-Glo ATP luminescence.
A short description of experiment [7]: growth inhibition of DIPG cells – cell-based, MIPE4.0 library, CellTiter-Glo luminescence, qHTS (AID 1347066; cut-off not given, nearly all actives have AC50 up to about 30 µM;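 further: cells exposed to compound for 48 hours before readout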). The note with it: SU-DIPG-VI viability, CellTiter-Glo ATP luminescence.
The nature of experiment [8]: growth inhibition of DIPG cells – cell-based, MIPE5.0 library, qHTS (AID 1347068; cut-off not given, nearly all actives have IC50 up to about 30 µM;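 on IC50: cells exposed to compound for 48 hours before viability readout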). The following applies: SU-DIPG-XXV viability.
The nature of experiment [9]: JHH-DIPG-1 glioma cell viability, MIPE5.0 library, CellTiter-Glo luminescence, qHTS (AID 1347067).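 Further: cells exposed to compound for 48 hours before readout.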 The following applies: JHH-DIPG-1 glioma viability, CellTiter-Glo ATP luminescence.
A short description of experiment [10]: viability loss with induced miR-34 in A549 – imaging, A549 dox-inducible miR-34, nuclei and caspase counts, primary screen (AID 1347080;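 active means compounds whose cell count with miR-34 switched on is under 0.7 times the count with it off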). The note with it: A549 miR-34 inducible, Hoechst nuclei count, 48 h.
Experiment [11] can be described thus: MELAS cybrid and Rieske KO viability enhancers – cell-based, MELAS cybrids, Rieske KO mouse fibroblasts, CellTiter-Glo, primary screen (AID 1508586;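 active means mean z-score across replicates of 1.96 or higher in either the MELAS or the Rieske mutant cell line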;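 further: z relative to plate mean and SD of compound and empty wells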). The note with it: low glucose.
Experiment [12] can be described thus: compounds altering HSF1 focus formation in cells – imaging, Selleck Cancer Library (AID 1347162; in the data active means plate-normalised HSF1 focus index below about 0.46). The following applies: human cells, HSF1 nuclear foci imaging, at 10 µM; SSMD: measured here: HSF1 foci SSMD mean; cell count: measured here: cell number; plate-normalised HSF1 focus index: stronger effect = lower value.
Where [13] appears, read: stronger effect = lower value, cell number ratio, induced over uninduced.
Where [14] appears, read: measured here: relative caspase fold change +Dox/-Dox.
Where [15] appears, read: measured here: total cells with miR-34 induction, stronger effect = lower value.
[16] abbreviates: measured here: total cells without miR-34 induction.
Where [17] appears, read: MELAS cybrid survival, CellTiter-Glo 48 h, stronger effect = higher value.
The mark [18] stands for this setting: Rieske KO mouse fibroblast survival, CellTiter-Glo 72 h.

Inconclusive results are not listed. The source made the active and inactive calls. Unless noted, cut-off not given; nearly all actives show AC50 up to about 26 µM.

As to `CC(C)(O)c1cc2nc(-c3cnc(N)nc3)nc(N3CCOCC3)c2s1`, the AC50 in [1] was 1.18 µM (active); in [2], 590 nM (active); in [3], 833 nM (active); in experiment [4], 52.6 nM (active); in experiment [5] it was 1.05 µM (active); in experiment [6], 417 nM (active). For the same compound, the AC50 in experiment [7] is 0.148 µM (active). Moreover, the IC50 in experiment [8] was 1.18 µM (active).

For the compound `CC1(C)CC(=O)c2c(C(F)(F)F)nn(-c3ccc(C(N)=O)c(NC4CCC(OC(=O)CN)CC4)c3)c2C1` (stereo not drawn), the AC50 was 0.186 µM (active) in experiment [1]; 662 nM (active) in [2]; 148 nM (active) in experiment [3]; 418 nM (active) in experiment [4]; 0.417 µM (active) in experiment [5]; 235 nM (active) in experiment [6]. For the same compound, the AC50 in experiment [9] is 0.166 µM (active). For the same compound, in experiment [8], the IC50 was 0.263 µM (active). In addition, the results for the fold change in [10] (setting [13]) and in experiment [10] (setting [14]) were 1.04 (inactive) and 0.875, respectively. For the same compound, the values for the cell count in experiment [10] (setting [15]) and in experiment [10] (setting [16]) were 2840 and 2740, respectively. Also, the z-score in experiment [11] (setting [17]) is 2.47 (active); in [11] (setting [18]), -1.59.

For the compound `CC(C)n1nc(-c2cc3cc(O)ccc3[nH]2)c2c(N)ncnc21`, the AC50 in experiment [1] is 2.63 µM (active); in experiment [2], 18700 nM (active); in [3], 9350 nM (active); in experiment [4] it was 148 nM (active); in experiment [5], 1.66 µM (active); in experiment [6], 742 nM (active). In addition, the AC50 in experiment [7] was 20.9 µM (active); in [9] it was 2.63 µM (active). Moreover, the fold change is 0.892 (inactive) in experiment [10] (setting [13]) and 1.11 in experiment [10] (setting [14]). The values for the cell count in experiment [10] (setting [15]) and in experiment [10] (setting [16]) were 1620 and 1820, respectively. Besides, the z-score is 5.6 (active) in [11] (setting [17]) and -2.66 in experiment [11] (setting [18]).

As to `COC(=O)N1CCN(Cc2cccc(NC(=O)Nc3ccc(C)nc3)c2F)CC1`, the call in experiment [1], in [2], in [3], in experiment [4], in [5] and in [6] was inactive. The compound was classed as inactive in [7] and in [9]. Further, the fold change is 0.947 (inactive) in experiment [10] (setting [13]) and 1.41 in experiment [10] (setting [14]). The values for the cell count in [10] (setting [15]) and in experiment [10] (setting [16]) were 9170 and 9680, respectively. Further, the z-score in [11] (setting [17]) is -0.446 (inactive); in [11] (setting [18]), 0.371.

As to `O=[N+]([O-])c1cn2c(n1)OC[C@@H](OCc1ccc(OC(F)(F)F)cc1)C2`, the AC50 in experiment [1] is 26.3 µM (active). Besides, the outcome in experiment [2], in [3], in [4], in [5], in [6] and in experiment [9] was inactive. Moreover, the call in experiment [8] was inactive.

On to `CN(C)CCN(C)C(=O)c1ccc(NC(=O)Nc2ccc(-c3nc(N4CCOCC4)c4ccn(CC(F)(F)F)c4n3)cc2)cc1`, for which the AC50 was 0.235 µM (active) in experiment [1]; 743 nM (active) in [2]; 469 nM (active) in [3]; 33.2 nM (active) in experiment [4]; 0.742 µM (active) in experiment [5]; 332 nM (active) in experiment [6]. For the same compound, the figures for the AC50 in experiment [7] and in experiment [9] were 0.662 µM (active) and 1.48 µM (active), respectively. The same compound showed an SSMD in [12] of 1.02. Also, the cell count in [12] amounted to 7060. Further, in experiment [12], the plate-normalised HSF1 focus index was 1.06 (inactive).

On to `COc1ccc(C2(C#N)CCC(C(=O)O)CC2)cc1OC1CCCC1` (stereo not drawn), for which the compound was called inactive in experiment [1], in experiment [2], in experiment [3], in experiment [4], in experiment [5] and in experiment [6]. Further, in [7], the call was inactive. Besides, the fold change in experiment [10] (setting [13]) is 0.931 (inactive); in experiment [10] (setting [14]), 0.847. Besides, the results for the cell count in [10] (setting [15]) and in experiment [10] (setting [16]) were 7550 and 8110, respectively. The figures for the z-score in experiment [11] (setting [17]) and in experiment [11] (setting [18]) were -0.364 (inactive) and 0.0886, respectively.

As to `COc1cc2ncnc(Nc3ccc(F)c(Cl)c3)c2cc1NC(=O)/C=C/CN1CCCCC1`, the AC50 in [1] is 14.8 µM (active); in experiment [3] it was 18700 nM (active); in experiment [4], 20900 nM (active); in [5], 18.6 µM (active); in experiment [6], 9340 nM (active); in experiment [7] it was 20.9 µM (active). Also, the compound was called inactive in experiment [2]. Also, in experiment [8], the IC50 was 10.5 µM (active). In experiment [12], the SSMD is 1.69. The same compound yielded a cell count in experiment [12] of 6970. Moreover, the plate-normalised HSF1 focus index in experiment [12] was 1.09 (inactive).

The AC50 is the midpoint of the concentration-response curve, whichever way the signal moves. One may read the IC50 as the concentration at which inhibition is half-maximal.
